Screening data deposited in PubChem BioAssay by several laboratories.
APOBEC3A inh: blocks human APOBEC3A ssDNA deamination; recombinant A3A, FAM/TAMRA ssDNA deamination fluorescence; 330,000 compounds, 0.41% hits; inhibition, % at 20 µM; P31941;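 active = at least 40% inhibition at 20 µM here, with at most 30% in a related deaminase screen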;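 also: plate controls were A3A with DMSO for no effect and wells lacking A3A enzyme for full effect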
Target sequence (P31941 whole entry, looked up): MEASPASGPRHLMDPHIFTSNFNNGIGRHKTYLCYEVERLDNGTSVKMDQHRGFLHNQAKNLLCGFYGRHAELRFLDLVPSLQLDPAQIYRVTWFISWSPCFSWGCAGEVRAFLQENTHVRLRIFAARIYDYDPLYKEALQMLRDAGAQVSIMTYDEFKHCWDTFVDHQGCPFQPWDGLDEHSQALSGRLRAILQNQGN
VLA-4 inh: inhibition in a human VLA-4 binding assay | VLA-4 expressing cells, ligand binding flow cytometry | inhibition, % (about 7 µM as worked out from the volumes in the protocol) | 330,000 compounds, 0.2% hits | AID 2557; in the data active = inhibition above about 50%
APOBEC3G inh: inhibitors of human APOBEC3G DNA deaminase; Q9HC16; recombinant A3G, ssDNA deamination FAM/TAMRA fluorescence; inhibition, % at 20 µM; 330,000 compounds, 0.28% hits; AID 493012;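 active = inhibition of at least 40% at 20 µM, with no more than 30% in the related APOBEC3A deaminase screen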;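 also: plate controls were DMSO wells with A3G for no effect and wells lacking A3G enzyme for full effect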
Target sequence (Q9HC16 whole entry, looked up): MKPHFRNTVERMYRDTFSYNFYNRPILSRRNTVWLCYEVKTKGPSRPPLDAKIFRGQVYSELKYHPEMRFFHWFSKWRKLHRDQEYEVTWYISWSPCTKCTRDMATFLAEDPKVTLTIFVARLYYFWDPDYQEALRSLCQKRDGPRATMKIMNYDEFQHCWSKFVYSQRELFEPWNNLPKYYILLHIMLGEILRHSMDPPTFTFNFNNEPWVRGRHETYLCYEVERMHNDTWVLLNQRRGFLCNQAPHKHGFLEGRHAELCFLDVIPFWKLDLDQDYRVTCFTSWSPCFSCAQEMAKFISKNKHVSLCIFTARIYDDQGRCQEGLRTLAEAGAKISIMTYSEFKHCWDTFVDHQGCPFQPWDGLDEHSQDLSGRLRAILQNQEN
GRK2 inh: inhibitors of human GRK2 displacing RNA aptamer; AID 488847; inhibition of aptamer binding, % at 10 µM; P25098; bead flow cytometry, FAM-aptamer displacement from GRK2; 330,000 compounds, 0.59% hits;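 active = inhibition of aptamer binding above 40%, roughly 3 SD of noise, on plates passing a quality check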;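 also: median bead fluorescence of bound FAM aptamer so fluorescent compounds give negative values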
GRK2 inh confirm: human GRK2 inhibition confirmation, cherry pick 1; AID 504451; shares compounds with GRK2 inh; 2,000 compounds, 4% hits; bead-bound GRK2, FAM-aptamer displacement, flow cytometry; aptamer displacement, % at 10 µM;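 active = aptamer displacement above 40%, near three times the noise of non-fluorescent compounds, on plates passing quality checks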;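 also: negative values mostly reflect intrinsic compound fluorescence rather than true enhancement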
Aptamer quench 1: counter-screen for GRK2 aptamer inhibitors: fluorescent aptamer quenchers; Fluorescent RNA aptamer beads, quenching, flow cytometry; stronger effect = higher value; shares compounds with GRK2 inh; AID 504521; fluorescence change (kMESF span), kMESF (test concentration not listed); 110 tested, under 10 active;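 active = compounds whose bead fluorescence drops by more than 37 kMESF across the dose range, marking them as dye quenchers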
Aptamer quench SP: aptamer fluorescence quenching in GRK2 counter-screen. shares compounds with GRK2 inh. Carboxyfluorescein RNA aptamer on beads, flow cytometry quenching; stronger effect = lower value. fluorescence response (% of DMSO), % at 10 µM. 2,000 tested, under 10 active;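 active = compounds that quench the bead-bound fluorescent RNA probe, cutting fluorescence to under half of the solvent control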;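 also: counterscreen run without GRK2 so only probe quenching by compound is measured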
GRK2 CP2: human GRK2 inhibition confirmation, cherry pick 2 | AID 504782 | bead-bound GRK2, FAM-aptamer displacement, flow cytometry | 360 tested, under 10 active | shares compounds with GRK2 inh | inhibition of aptamer binding, % at 10 µM;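 active = inhibition of aptamer binding above 40%, about triple the noise seen with nonglowing compounds, on plates passing quality control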;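 also: negative values mostly come from compounds that fluoresce themselves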
FAM quench SP: quenches fluorescent RNA aptamer, GRK2 hit artifact. shares compounds with GRK2 inh. carboxyfluorescein RNA aptamer beads, flow cytometry quenching; stronger effect = lower value. fluorescence response vs DMSO, % at 10 µM. 360 tested, under 10 active. AID 588494;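 active = response vs DMSO under 50%, meaning signal dropped by over half, treated as fluorescence quencher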;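 also: labelled aptamer on streptavidin beads without GRK2 as a quench counter-screen; 100% = bead fluorescence of DMSO wells and lower means quenching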
Starred values were filed as active, the others as inactive; · = not tested or not shown. A selection: hits, their analogues and other compounds. The true share with any hit is near 1.4%.

SMILES	APOBEC3A inh	VLA-4 inh	APOBEC3G inh	GRK2 inh	GRK2 inh confirm	Aptamer quench SP	others
COC(=O)C1CCN(C(=O)c2c(-c3ccccc3Cl)noc2C)CC1	-3	0	-5	0	·	·
O=C(O)Cc1ccc(-c2ccccc2-c2ccccc2)cc1	-2	-9	-5	98*	3	103
Cc1cc(OCc2nc(-c3ccncc3)no2)cc(C)c1Cl	-5	5	-6	47*	-1	100
CN(C)S(=O)(=O)c1cccc(COc2ncnc3c(Cl)cc(Cl)cc23)c1	-2	-2	-4	90*	0	102
CC1=C(C(=O)OCc2ccccc2)C(c2ccccc2)NC(=O)N1 (stereo not drawn)	-6	21	-6	2	·	·
O=C(NC(=S)N1CCN(c2ccc([N+](=O)[O-])cc2)CC1)c1ccccc1Cl	0	2	-4	0	·	·
COc1cc(CN2CCC(C(=O)N3CCN(c4ccccc4F)CC3)CC2)cc(OC)c1OC	-3	-6	-6	2	·	·
COc1ccc(NC(=O)CSc2nnc(Cc3ccccc3)c(=O)n2N)c(OC)c1	0	-26	-6	1	·	·
O=[N+]([O-])c1cccc(/C=N/n2c(C3CCCCC3)n[nH]c2=S)c1	-7	5	9	1	·	·
CCn1c(SCC(=O)Nc2cccc(C)c2)nc2nc3c(cc2c1=O)COC(C)(C)C3	2	-11	3	2	·	·
O=C(c1ccc(Cl)cc1[N+](=O)[O-])N1CCN(c2ccccn2)CC1	-1	5	-5	82*	-5	102
O=C(O)Cn1cc(/C=N/NC(=O)c2cc3cc(Br)ccc3o2)c2ccccc21	-7	-4	-8	10	·	·
OCCN(Cc1ccccc1)CC1CC2C=CC1C2 (stereo not drawn)	-2	8	-6	46*	-3	95
CCOCCCNC(=O)C(NC(=O)C1CCC(=O)N1)c1ccc(C)cc1 (stereo not drawn)	1	-6	3	45*	3	95
Cc1ccc(C(=O)NCc2ccco2)cc1[N+](=O)[O-]	3	-3	3	0	·	·
CCc1ccc(NC(=S)NC(=O)CC(C)C)cc1	-4	15	-7	69*	0	102
NS(=O)(=O)c1ccc(CCNC(=O)CNC(=O)COc2ccccc2)cc1	-3	2	-8	0	·	·
COc1ccc2nc(Nc3nc(CSc4nnnn4-c4ccccc4)cc(=O)[nH]3)nc(C)c2c1	-2	-1	-5	46*	0	109
NCCCC[C@H]1NC(=O)[C@H](CCC(=O)O)NC(=O)c2cc([N+](=O)[O-])cc(I)c2OCC[C@@H](C(N)=O)NC1=O	95	-1	81	56*	37	102
O=C(NCC1CCCO1)c1cccc(NC(=O)c2ccco2)c1 (stereo not drawn)	0	15	-5	0	-1	111
O=C(Nc1ccc2c(c1)OCCO2)C1CC(c2ccccc2Cl)=NO1 (stereo not drawn)	3	0	2	0	·	·
COCCNC(=O)C/C(C)=N/NC(=O)C(=O)NC1CCCCC1	1	-2	-2	57*	86*	101	Aptamer quench 1=-9.6
Cc1cc(C(=O)N/N=C/c2ccco2)n[nH]1	0	-2	-1	2	·	·
N#Cc1cc2cc3c(cc2nc1N1CCCCC1)OCCO3	-2	-44	-5	0	·	·
COc1ccc(OCCOCCN2CCOCC2)cc1	0	-1	10	56*	1	99
SMILES	APOBEC3A inh	VLA-4 inh	APOBEC3G inh	GRK2 inh	GRK2 inh confirm	Aptamer quench SP	others
CCOc1ccc(OCC)c(S(=O)(=O)NCc2ccccc2)c1	-1	14	-3	42*	1	93
CCOC(=O)C1=C(COC(=O)c2ccco2)NC(=O)NC1CC (stereo not drawn)	-5	0	-10	83*	-2	101
NS(=O)(=O)c1ccc(NC(=S)N2CCN(c3ccccc3Cl)CC2)cc1	-3	16	-6	48*	·	·	GRK2 CP2=2;FAM quench SP=334
COc1ccc(/C=N/NC(=O)c2ccncc2)c(C(=O)O)c1OC	1	3	-1	1	·	·
Cc1ccc(S(=O)(=O)CCSc2nccn2C)cc1	0	-76	-2	0	·	·
COC(=O)c1sc2ncn(N)c(=O)c2c1C	-4	6	-4	42*	1	97
CN1CCN(c2ccc(-c3cccc(NC(=O)COc4ccc(Cl)cc4)c3)nn2)CC1	0	-11	-9	0	-13	100
CN1CCN(c2ccc(-c3cccc(NC(=O)COc4ccc(Cl)cc4Cl)c3)nn2)CC1	0	-3	-4	0	·	·
CCc1c(O)nc(SCC(=O)NCc2ccco2)[nH]c1=O	1	14	-1	11	·	·	GRK2 CP2=1;FAM quench SP=107
CCN(CC)CCNC(=O)CNC(=O)c1nn(-c2ccc(OC)cc2OC)c(=O)c2ccccc12	-4	3	-5	0	-4	103
CN(C(=O)COC(=O)c1cccnc1Nc1ccccc1F)C1CCS(=O)(=O)C1 (stereo not drawn)	-3	8	-4	1	·	·
CCC(C)N(C(=O)COC(=O)c1cc([N+](=O)[O-])ccc1N1CCOCC1)C1CCS(=O)(=O)C1 (stereo not drawn)	4	14	-9	0	·	·
COc1ccc(N2CSC3=C(C#N)C(c4cccc(OC)c4OC)CC(=O)N3C2)cc1 (stereo not drawn)	-5	-3	39	1	·	·
COc1cc2cc3c(N)c(C(=O)NCc4ccco4)sc3nc2cc1OC	-1	3	4	0	·	·
CC1=C(C(=O)OCc2ccccc2)C(c2cccc(F)c2)NC(=O)N1 (stereo not drawn)	-7	4	-8	51*	5	82
COc1ccccc1OCCC(=O)Nc1cccc(S(=O)(=O)N2CCOCC2)c1	-2	3	-6	97*	0	101
COc1ccc(CC(=O)N(C)CC(=O)Nc2c(C)cccc2C)cc1S(=O)(=O)N1CCOCC1	1	-2	4	0	·	·
O=C(NCCOc1nc(N2CCCCC2)nc(N2CCOCC2)n1)Nc1ccccc1	2	23	0	0	·	·
Cc1cccc(N(C)C(=O)CCS(=O)(=O)c2cccc3nonc23)c1	3	-10	0	4	·	·
Cc1ccc2cc(CN(Cc3nnnn3Cc3ccco3)CC3CCCO3)c(=O)[nH]c2c1C (stereo not drawn)	13	-8	10	64*	-13	104
O=C(N/N=C/c1cccnc1)c1ccc(Cl)c(Cl)c1	-3	6	-4	2	·	·
CN(C)CCOC(=O)C1(c2ccccc2)CCCC1	1	14	1	1	·	·
CN(C(=O)COC(=O)c1cccnc1Nc1cccc(C(F)(F)F)c1)C1CCS(=O)(=O)C1 (stereo not drawn)	3	18	-1	0	-3	98
